Screening data deposited in PubChem BioAssay by The Scripps Research Institute Molecular Screening Center.
Rows were chosen to be rich in hits. Some 0.87% of all compounds tested hit in one or more screens of this group.
TLR4-MyD88 BLA: TLR4-MyD88 interaction inhibition in cells; actives 0.18% (n = 200,000); inhibition, % at 8.4 µM; O00206+Q99836; HeLa CL3-4 TLR4/MyD88 BLA complementation, FRET ratio; in the data active = inhibition above about 25%;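 also: 0% = vehicle and 100% = reference inhibitor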
IDE cell inh: inhibitors of human insulin-degrading enzyme in cells; P14735; HEK cells, FAbetaB cleavage, fluorescence polarization; inhibition, % at 5.59 µM; actives 0.41% (n = 320,000); AID 434962;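 active = percent inhibition above the average of all tested compounds plus 3 SD, set per screening campaign, cut at about 16% in these data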;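 also: IDE supplied by intact live HEK cells; FP after avidin binding of uncleaved biotin substrate so inhibition keeps polarization high; 0% = DMSO wells and 100% = 60 µM reference IDE inhibitor Ii1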
TLR9-MyD88 inh: inhibitors of human TLR9-MyD88 binding | actives 0.21% (n = 340,000) | inhibition, % at 4.98 µM | CHO BLA complementation TLR9-MyD88, CCF4 FRET ratio | AID 504734;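 active = inhibition above the mean over all tested compounds plus 3 SD, cut at about 21% in these data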;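 also: 0% = DMSO only wells and 100% = clavulanate BLA inhibitor control wells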
Target sequence (Q99836 whole entry, looked up): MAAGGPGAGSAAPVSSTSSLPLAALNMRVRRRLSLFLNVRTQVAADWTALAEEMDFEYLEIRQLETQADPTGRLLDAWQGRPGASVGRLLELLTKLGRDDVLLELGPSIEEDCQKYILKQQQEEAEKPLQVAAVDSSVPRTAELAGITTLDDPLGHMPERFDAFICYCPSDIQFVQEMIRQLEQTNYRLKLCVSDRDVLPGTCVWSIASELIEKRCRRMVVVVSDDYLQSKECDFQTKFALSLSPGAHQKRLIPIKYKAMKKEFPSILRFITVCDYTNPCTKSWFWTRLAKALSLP
Target sequence (Q9NR96 whole entry, looked up): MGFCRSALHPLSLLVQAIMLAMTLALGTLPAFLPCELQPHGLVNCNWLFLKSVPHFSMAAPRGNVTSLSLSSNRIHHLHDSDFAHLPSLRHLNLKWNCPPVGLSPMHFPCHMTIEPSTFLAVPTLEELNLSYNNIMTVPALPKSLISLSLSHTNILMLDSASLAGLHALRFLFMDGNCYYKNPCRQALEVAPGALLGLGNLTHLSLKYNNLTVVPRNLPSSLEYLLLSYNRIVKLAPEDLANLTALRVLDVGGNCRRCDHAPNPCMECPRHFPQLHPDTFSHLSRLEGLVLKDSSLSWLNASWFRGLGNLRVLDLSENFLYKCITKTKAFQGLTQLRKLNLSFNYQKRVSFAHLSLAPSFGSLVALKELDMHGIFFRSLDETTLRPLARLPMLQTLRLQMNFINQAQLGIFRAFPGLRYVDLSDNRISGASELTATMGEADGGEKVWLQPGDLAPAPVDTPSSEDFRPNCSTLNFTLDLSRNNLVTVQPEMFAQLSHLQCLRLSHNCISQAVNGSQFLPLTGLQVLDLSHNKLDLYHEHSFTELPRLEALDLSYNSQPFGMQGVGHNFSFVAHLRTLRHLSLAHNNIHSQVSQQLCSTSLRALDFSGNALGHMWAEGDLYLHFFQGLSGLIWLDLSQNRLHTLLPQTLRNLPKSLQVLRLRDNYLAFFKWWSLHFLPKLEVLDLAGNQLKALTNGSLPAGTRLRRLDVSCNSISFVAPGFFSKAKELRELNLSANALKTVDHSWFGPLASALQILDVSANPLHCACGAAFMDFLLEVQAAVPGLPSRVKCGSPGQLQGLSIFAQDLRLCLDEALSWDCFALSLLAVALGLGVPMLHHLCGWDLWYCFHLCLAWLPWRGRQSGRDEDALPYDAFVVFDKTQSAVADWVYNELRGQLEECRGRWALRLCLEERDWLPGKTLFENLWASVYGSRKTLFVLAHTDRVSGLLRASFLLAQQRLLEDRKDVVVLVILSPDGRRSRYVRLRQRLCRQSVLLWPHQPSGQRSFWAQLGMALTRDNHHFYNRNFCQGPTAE
IDE act: activators of human insulin-degrading enzyme in cells; HEK cells, FAbeta-B cleavage, fluorescence polarization; 0% vehicle, 100% cell-free pure enzyme wells; activation, % at 5.96 µM; AID 493087; P14735; actives 0.073% (n = 340,000);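 active = activation above the mean of all tested compounds plus 3 SD, set per screening campaign, cut at about 17% in these data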
NOD2 RIPK2 PPI: NOD2-RIPK2 protein interaction inhibition. O43353. CHO BLA complementation NOD2-RIPK2, CCF4 ratio. inhibition, % at 4.98 µM. actives 0.38% (n = 360,000); in the data active = inhibition above about 21%;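 also: 0% = vehicle only and 100% = reference blocker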
TLR4-MyD88 conf: TLR4-MyD88 interaction inhibition confirmed; shares compounds with TLR4-MyD88 BLA; inhibition, % at 8.4 µM; actives 50% (n = 350); HeLa CL3-4 BLA complementation, CCF4 FRET ratio;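 active = mean inhibition across three repeat runs above about 25% carried over from the earlier screen, limit read from the data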;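 also: plate controls were DMSO only for no effect and clavulanic acid blocking BLA at full dose for full effect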
BLA inhibitor ct: beta-lactamase inhibition flagged in TLR4-MyD88 counter-screen; shares compounds with TLR4-MyD88 BLA; HeLa BLA reporter, CCF4 FRET ratio; inhibition, % at 8.4 µM; actives 63% (n = 350); AID 1237;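 active = mean inhibition over three repeats above about 26% taken from the earlier screen, limit read from the data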;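 also: HeLa cells stably expressing beta-lactamase reporter as counterscreen for TLR4-MyD88 inhibitors; 0% = DMSO and 100% = clavulanic acid full inhibition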
An asterisk follows results filed as active; · = no result given.

SMILES | TLR4-MyD88 BLA | IDE cell inh | TLR9-MyD88 inh | IDE act | NOD2 RIPK2 PPI | TLR4-MyD88 conf | BLA inhibitor ct
C=CCOc1cccc(C(=O)Nc2ncn[nH]2)c1 | · | -2 | -2 | 2 | 0 | · | ·
O=C(Sc1cccc2cccnc12)c1ccc(F)cc1 | 29* | · | · | · | · | 26* | 40*
C[C@@H]1NC(=O)N[C@@H]1CCCCCC(=O)O | · | -17 | 5 | 51* | 7 | · | ·
CN(Cc1cc(Cl)cc(Cl)c1)CC(C(=O)c1ccccc1)c1ccccc1 (configuration not stated) | · | · | 2 | 4 | -3 | · | ·
CC(=O)C1=C(C)NC(SCC(=O)c2ccc(-c3ccccc3)cc2)=C(C#N)C1c1cccnc1 (configuration not stated) | 31* | 4 | · | · | · | 20 | 36*
CC(C)(C)NC(=O)C(c1ccccc1F)n1c(=O)c(-c2ccco2)nc2ccccc21 (configuration not stated) | · | · | · | · | -13 | · | ·
CCOC(=O)c1c2ccc(OCC(=O)N/N=C/c3ccc(C)cc3)cc2n2ccccc12 | 38* | 4 | 8 | 6 | 17 | 48* | 17
CCOc1ccc(C2C=C(c3ccccc3)Nc3ncnn32)cc1 (configuration not stated) | 27* | 4 | · | · | · | 24 | 41*
COc1ccc(C2C=C(c3ccccc3)Nc3nc(NC(C)=O)nn32)cc1 (configuration not stated) | 36* | 0 | · | · | · | 31* | 56*
CCOC(=O)c1ccoc1CSCc1ccc(C(=O)OC)o1 | 27* | -4 | 0 | -7 | -2 | -4 | -4
COC(=O)c1ccc(-n2c(C)cc(C(=O)CCl)c2C)cc1 | 25* | 3 | -2 | 2 | 3 | 20 | -6
CC(C)(C)OC(=O)N[C@@H](Cc1ccccc1)c1nnc(S(=O)(=O)Cc2cccc(F)c2)o1 | 11 | 1 | · | · | · | · | ·
CC(C)(C)NC(=O)C(c1ccccc1)n1c(=O)c(-c2ccccc2)nc2ccccc21 (configuration not stated) | · | · | · | · | -13 | · | ·
Cc1ccc(S(=O)(=O)c2ccccc2)cc1S | 7 | 26* | · | · | · | · | ·
CCC(=O)N1CCC1(C)C(=O)Nc1cccc(OC)c1 (configuration not stated) | · | · | · | · | -10 | · | ·
CC1(C)CC(=O)C(C(C2=C(O)CC(C)(C)CC2=O)c2cccs2)C(=O)C1 (configuration not stated) | 25* | 5 | -1 | 5 | -1 | 2 | -11
COc1ccc(CN2C(=O)CSCC2(C)C(=O)Nc2c(C)cccc2C)cc1 (configuration not stated) | · | · | · | · | 1 | · | ·
COc1cccc(CC(=O)Nc2nccs2)c1 | 26* | -1 | -2 | 6 | 1 | -6 | 6
COc1ccc(S(=O)(=O)N2CCCC(C(=O)NCc3ccccn3)C2)cc1Cl (configuration not stated) | 26* | -2 | -2 | 8 | -1 | 5 | 4
O=C(c1cccc(-c2nnc(-c3ccccc3)o2)c1)N1CCCCC1 | 28* | 7 | -5 | -2 | 9 | -12 | 5
COc1cccc(C(=O)/C=C/Nc2cc(C)ccc2O)c1 | 27* | -2 | 17 | 6 | 4 | 13 | 24
CN(C)c1ccc(/C=C/C(O)=C2/C(=O)N(C)C3(C)CC2c2ccccc2O3)cc1 (configuration not stated) | 49* | 42* | · | · | · | 35* | 68*
Cc1ccc2nsnc2c1S(=O)(=O)Nc1ccccc1C(=O)O | · | -5 | 1 | 1 | -9 | · | ·
O=C(NCCN1CCOCC1)c1ccc(Cl)c(Cl)c1 | · | 3 | -2 | 7 | -2 | · | ·
COCCCNC(=O)C[C@@H]1C[C@@]2(C(=O)OC)CCCCC=C2N(CCc2ccc(OC)c(OC)c2)C1=O | · | · | · | · | -22 | · | ·
SMILES | TLR4-MyD88 BLA | IDE cell inh | TLR9-MyD88 inh | IDE act | NOD2 RIPK2 PPI | TLR4-MyD88 conf | BLA inhibitor ct
O=C(CCC(=O)N(CC(=O)NC1CCCC1)Cc1ccc(F)cc1)Nc1nccs1 | · | 1 | 9 | 5 | -5 | · | ·
Nc1c(C(=O)CSc2nnc(-c3ccccc3)o2)c(=O)[nH]c(=O)n1C1CC1 | · | -2 | -5 | 0 | 7 | · | ·
Nc1cc(-c2ccccc2)nn1Cc1ccc(Cl)cc1 | 28* | 3 | -11 | -5 | 2 | 3 | 2
CCOC(=O)C1=C(C)N=c2s/c(=C\c3ccc(OC(C)=O)c(OCC)c3)c(=O)n2C1/C=C/c1ccccc1 (configuration not stated) | 54* | -2 | -7 | -2 | 9 | 26* | 12
N#C/C(=C/c1ccc(N2CCOCC2)o1)c1ccc(Br)cc1 | 16 | 10 | 6 | -42 | 25* | · | ·
COc1ccc(N=Nc2nc3ccc(Br)cc3n2C)cc1 | -9 | -9 | 1 | 28* | -3 | · | ·
O=S(=O)(Nc1cc(Sc2cccc3cccnc23)c(O)c2ccccc12)c1ccc(F)cc1 | 29* | 12 | · | · | · | 25* | 32*
CC(C)(C)NC(=O)C1c2ccccc2OCC(=O)N1CCc1ccccc1 (configuration not stated) | · | · | · | · | -15 | · | ·
O=C(N/N=C/c1c[nH]c2ccccc12)c1ccc(Br)cc1 | · | 2 | -3 | 6 | 3 | · | ·
C=CCn1c(-c2cccc(Cl)c2)n[nH]c1=S | -6 | 1 | 4 | 4 | -13 | · | ·
COCCn1c(-c2ccc(-c3ccc([N+](=O)[O-])cc3Br)o2)nc2c1c(=O)[nH]c(=O)n2CC(C)C | 44* | 2 | -2 | 5 | 15 | 30* | 59*
O=C(Oc1ccc2c(c1)O/C(=C\c1ccncc1)C2=O)c1cccs1 | · | 7 | · | · | 8 | · | ·
Cc1ccc(C(=O)/C=C/c2c[nH]c3ccccc23)cc1 | 25 | -1 | 16 | -5 | 25* | · | ·
N#Cc1sc2nc(-c3cccs3)cc(-c3ccccc3)c2c1N | 46* | 5 | 6 | 2 | 8 | 48* | 82*
CCn1c(SCC(=O)NCc2ccccc2)nc2nc3c(cc2c1=O)CCCC3 | 25* | 0 | 2 | 0 | 3 | -4 | 4
CC(Sc1ccc(Cl)cc1)C(=O)Nc1ccccc1-c1ccccc1 (configuration not stated) | -4 | 3 | -14 | 5 | 11 | · | ·
O=C1NC(c2ccccc2)Nc2c1sc(=S)n2-c1ccccc1 (configuration not stated) | 4 | 0 | -2 | 3 | -14 | · | ·
